# Mcl-1 Bim block: inhibitors of Bim peptide binding to Mcl-1, primary screen, biochemical, bead-based flow cytometry, multiplex; Induced myeloid leukemia cell differentiation protein Mcl-1 (Homo sapiens), Q07820; Bim peptide-Mcl-1 binding; inhibition, % at 10 µM; actives 0.1% (n = 190,000); in the data active means inhibition above about 40%;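 further: 0% = no compound tracer wells and 100% = peptide blocker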
# Target sequence (Q07820 whole entry, looked up): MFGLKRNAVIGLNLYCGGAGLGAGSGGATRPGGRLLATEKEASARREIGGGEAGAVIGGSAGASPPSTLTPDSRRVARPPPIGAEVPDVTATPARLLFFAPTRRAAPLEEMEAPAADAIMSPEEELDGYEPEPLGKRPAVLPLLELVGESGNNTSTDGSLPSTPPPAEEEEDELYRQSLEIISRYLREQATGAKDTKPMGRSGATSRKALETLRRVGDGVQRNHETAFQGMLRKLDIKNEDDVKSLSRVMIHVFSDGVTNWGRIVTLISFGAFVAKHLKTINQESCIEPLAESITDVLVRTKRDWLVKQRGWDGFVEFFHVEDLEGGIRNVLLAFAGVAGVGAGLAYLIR
# Mcl1-Bid inh: Mcl-1/Bid binding inhibitors, primary screen, biochemical, TR-FRET, 1536-well. Induced myeloid leukemia cell differentiation protein Mcl-1 (Homo sapiens), Q07820. TR-FRET Mcl-1/Bid-Dy647 peptide binding. inhibition, % at 21.7 µM. actives 0.97% (n = 220,000). AID 1021, 2008;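 active means compounds that cut the binding signal by more than half at the single screening dose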;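 further: His-tagged Mcl-1 with europium anti-His antibody binding Bid BH3 peptide; 0% = Mcl-1 plus peptide wells and 100% = peptide-only wells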
# eIF4E 4G PPI: eIF4E–eIF4G protein interaction inhibitors, primary screen, biochemical, uHTS, TR-FRET, eIF4GI fragment; TR-FRET eIF4E-eIF4GI(517-606) binding, 2 h; AID 782, 2007; inhibition, % at 21.7 µM; Eukaryotic translation initiation factor 4E (Mus musculus) + Eukaryotic translation …; actives 0.37% (n = 220,000);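 further: 0% = full FRET control wells and 100% = background wells lacking eIF4GI fragment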
# Mcl1-Noxa inh: Mcl-1/Noxa binding inhibitors, primary screen, biochemical, TR-FRET, 1536-well | AID 1022, 2008 | TR-FRET Mcl-1/Noxa peptide binding, 2 h | actives 1.5% (n = 220,000) | Induced myeloid leukemia cell differentiation protein Mcl-1 (Homo sapiens), Q07820 | inhibition, % at 21.7 µM;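 active means compounds that cut the protein-peptide binding signal by more than 50% relative to plate controls in a single-dose test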;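 further: His-tagged Mcl-1 with rhodamine Noxa BH3 peptide and terbium anti-His antibody; 0% = Mcl-1 plus Noxa peptide wells and 100% = peptide-only wells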
# 14-3-3 Bad PPI: inhibitors of 14-3-3 zeta/Bad binding, primary screen, biochemical, TR-FRET, bovine 14-3-3 zeta. AID 781, 2007. 14-3-3 protein zeta/delta (Bos taurus), P63103. TR-FRET 14-3-3zeta/Dy647-pBad peptide displacement, 1 h. inhibition, % at 21.7 µM. actives 0.71% (n = 220,000);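 active means inhibition above about 70%, limit read from the data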;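 further: 0% = full 14-3-3 plus peptide FRET controls and 100% = background without 14-3-3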
# NCF1 inh: p47phox/p22phox peptide binding inhibitors, primary screen, biochemical, uHTS, NADPH oxidase regulatory subunit. inhibition, % at 24.7 µM. actives 0.53% (n = 220,000). fluorescence polarization, 2 h. Neutrophil cytosol factor 1 (Homo sapiens), P14598;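 further: 0% = p47phox with labelled peptide and 100% = labelled peptide alone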
# * hit, by the source's call; x = no result shown; [ ] = dose if it differs, or a comment. Sampled rows, rich in hits. Any-hit rate of the full collection: about 3.3%.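 How the source made its calls, unless noted: active means inhibition above about 30% (limit read from the data); inactive means the rest.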
SMILES,Mcl-1 Bim block,Mcl1-Bid inh,eIF4E 4G PPI,Mcl1-Noxa inh,14-3-3 Bad PPI,NCF1 inh
Cc1cccc(-n2cc(-c3ccc([N+](=O)[O-])cc3)[nH]c2=S)c1,-6.0,34.0,-0.7,51.7*,14.8,-13.2
COCCn1nnnc1CN(Cc1ccco1)Cc1cc2cc3c(cc2[nH]c1=O)OCO3,43.0*,-1.2,0.0,-10.7,5.0,5.3
NC(=O)c1cc(N)ccc1N1CCCC1,-2.0,-26.1,-1.6,23.1,1.8,140.3*
CCOC(=O)C(C(=O)OCC)N(C#N)c1nc(N(C)C)nc(N(C)C)n1,0.0,-35.0,1.8,8.1,-5.8,-5.4
COCCNC(=O)c1ccc2c(=O)n(CCOC)c(=O)[nH]c2c1,-5.0,-11.0,0.9,13.3,84.7*,-8.9
O=C(Cn1cc2c(n1)CCCCC2)NCc1ccccn1,-1.0,-32.1,-1.0,-6.5,-2.2,43.4*
Cc1ccc(-c2nn3cnnc3c3ccccc23)cc1C,0.0,-20.9,0.9,7.6,-2.4,-4.5
COc1ccc(-c2nc3nc(N)nn3cc2C)cc1F,0.0,-34.3,-1.6,13.2,-1.8,-2.7
O=C(Cn1[nH]c(=O)c2ccccc2c1=O)OCC(=O)N1CCCc2ccccc21,1.0,-11.4,-9.2,9.5,27.4,-19.0
CCOC(=O)c1c(N2C(=O)Nc3cc(Cl)c(Cl)cc3N2O)sc2c1CCCCC2,-4.0,31.4,9.0,35.5,9.3,-46.1
CCC(=O)N(CC)Cc1cc(=O)[nH]c2ccccc12,0.0,-2.4,0.5,14.4,5.7,10.2
CC1CCCC(C)N1C(=O)CSc1nnc(COc2ccccc2)n1-c1ccccc1 (centres undefined),0.0,16.0,-0.4,-10.8,3.8,-15.1
CCN(CC)CCCN1C(=O)CSC1c1ccc([N+](=O)[O-])cc1 (centres undefined),0.0,-20.8,1.5,18.1,-7.1,4.9
COc1ccc(CN2C(=O)CN=C2Nc2cccc(C)c2C)cc1,-1.0,-9.7,22.5,22.7,81.9*,-14.4
COCCn1nnnc1CN1CCC(C)CC1,-4.0,11.3,4.5,10.4,41.8,3.3
S=c1[nH]nc(-c2ccncc2)n1/N=C/c1cccc(Cl)c1,x,-105.2,15.1,22.6,6.6,2.5
NC(=O)C1(N2CCCCC2)CCN(Cc2nc3ccccc3c(=O)[nH]2)CC1,3.0,-9.7,-12.4,0.3,-19.6,-5.0
CC1CCC(C(C)C)C(OCC(O)CNC(C)C)C1 (centres undefined),x,-7.0,-2.2,-10.9,-1.2,-6.5
COc1cc(C(C#N)N2CCC(c3ccccc3)=N2)ccc1O (centres undefined),x,-11.3,0.4,-3.5,-6.9,-5.1
Cc1ccnc(NC(c2ccccc2O)c2oc(CO)cc(=O)c2O)c1 (centres undefined),0.0,9.9,11.5,69.5*,18.4,-3.6
C/C=C\C=C/C(=O)Nc1cccc(C2=NOC3(C2)C[C@H](C(N)=O)N(C(=O)c2ccc(OC)cc2)C3)c1 (some centres undefined),x,27.5,-2.7,62.6*,-4.2,1.3
CC(C)(C)C1=Nn2c(nnc2-c2ccccn2)SC1,2.0,-11.8,51.3*,31.3,11.8,0.3
Cc1onc(-c2c(F)cccc2Cl)c1C(=O)O/N=C(\N)c1ccc([N+](=O)[O-])o1,x,-7.3,3.4,-9.9,-11.9,-9.9
CCC1(C(=O)OC)CCc2c(cc(OC)c3ccccc23)C1=O (centres undefined),x,-1.1,4.5,88.2*,2.8,-6.2
Cc1nnc(Sc2cc(C(=O)NC3CC3)c3ccccc3n2)s1,x,98.6*,-6.8,0.3,0.5,2.7
Cc1ccc(C2(CCNCc3ccc(N(C)C)cc3)CCOC(C(C)C)C2)cc1 (centres undefined),0.0,-35.1,-6.6,56.4*,-3.7,-7.5
Cc1ccccc1N1C(=O)C(Oc2ccc(Cl)cc2)C1CNC(C)(C)C (centres undefined),-5.0,-23.6,2.2,4.7,-15.8,-3.0
